IL-1B inflam inh: qHTS for Inhibitors of Inflammasome Signaling: IL-1-beta AlphaLISA Primary Screen | THP-1 LPS/ATP IL-1B secretion, AlphaLISA, 16 h; active compounds read low | activity change, % at 57.5 µM | hit rate 4.7% among 360,000; in the data active = activity change below about -50%; inconclusive = mostly about -30% to -49%; also: % is scaled to controls: 0 for no effect and ±100 for the full control effect
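THP-1 cells pretreated 1 hr with compounds (up to 57.5 uM final), then stimulated with LPS (250 ng/mL final) plus ATP (1.25 mM final); secreted IL-1B measured by AlphaLISA after 16 hr, decreased signal indicating inhibition.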
TDP1 cell CPT: qHTS for Inhibitors of human tyrosyl-DNA phosphodiesterase 1 (TDP1): qHTS in cells in presence of CPT; chicken DT40 Tdp1-/-;hTDP1 cells + 20 nM CPT, ATP luminescence, 48 h; Potency, µM (top dose mostly 46.2 µM), without a hit: top-dose activity change, negative = growth inhibition, actives largely listed as inhibitors; hit rate 12% among 420,000; also: potency is read from the fitted curve at half-maximal effect; % is scaled to controls: 0 for no effect and ±100 for the full control effect; nearly all actives have a fitted effect of over 55% in size
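Chicken DT40 Tdp1-/- cells complemented with human TDP1, 400 cells/well, exposed to compounds plus 20 nM camptothecin for at least 48 h at 37 C; viability read as ATP content by CellTiter-Glo luminescence.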
TDP1 cell noCPT: qHTS for Inhibitors of human tyrosyl-DNA phosphodiesterase 1 (TDP1): qHTS in cells in absence of CPT. Potency, µM (series often up to 46.2 µM), inactives show at the top dose activity change, negative = growth inhibition, usual class: inhibitors. AID 686978, 2013. hit rate 15% among 420,000. DT40 Tdp1-/- hTDP1 cells, no CPT, ATP luminescence, 48 h; also: potency is read from the fitted curve at half-maximal effect; % is scaled to controls: 0 for no effect and ±100 for the full control effect; nearly all actives have a fitted effect of over 55% in size
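Seeded 400 DT40-hTDP1 cells/well (vehicle DMSO, no 20 nM CPT); pinned compounds; ≥48 hr at 37 °C; CellTiter-Glo luminescence as viability measure.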
HepG2 viability: qHTS for Inhibitors of TGF-b: Cytotox Counterscreen; HepG2 CAGA-GFP viability, ATP luminescence, 18 h; Potency, µM (series often up to 46.1 µM), for the others: top-dose activity change, negative = cytotoxicity, usual class: cytotoxic; hit rate 0.76% among 410,000; AID 588856, 2011; also: potency is read from the fitted curve at half-maximal effect
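HepG2 CAGA-GFP cells (1000/well, DMEM with 1% FBS) received compound, then TGF-beta at 500 pg/mL final, and were incubated 18 hours at 37 degrees C. Viability was read by CellTiter-Glo luminescence. Media-only wells were set as complete cell-killing and DMSO as no toxicity.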
ASM inhibitor: Inhibitors of Secretory Acid Sphingomyelinase (S-ASM): qHTS; AID 504937, 2011; Potency, µM (titrated, usually from 57.5 µM), for inactives: at the top dose activity change, negative = inhibition, usual class: inhibitors; placental ASM, HMU-PC fluorogenic substrate, 60 min; hit rate 0.006% among 340,000; Sphingomyelin phosphodiesterase (Homo sapiens), P17405; also: potency is read from the fitted curve at half-maximal effect
Target sequence (P17405 47-631 limits assumed): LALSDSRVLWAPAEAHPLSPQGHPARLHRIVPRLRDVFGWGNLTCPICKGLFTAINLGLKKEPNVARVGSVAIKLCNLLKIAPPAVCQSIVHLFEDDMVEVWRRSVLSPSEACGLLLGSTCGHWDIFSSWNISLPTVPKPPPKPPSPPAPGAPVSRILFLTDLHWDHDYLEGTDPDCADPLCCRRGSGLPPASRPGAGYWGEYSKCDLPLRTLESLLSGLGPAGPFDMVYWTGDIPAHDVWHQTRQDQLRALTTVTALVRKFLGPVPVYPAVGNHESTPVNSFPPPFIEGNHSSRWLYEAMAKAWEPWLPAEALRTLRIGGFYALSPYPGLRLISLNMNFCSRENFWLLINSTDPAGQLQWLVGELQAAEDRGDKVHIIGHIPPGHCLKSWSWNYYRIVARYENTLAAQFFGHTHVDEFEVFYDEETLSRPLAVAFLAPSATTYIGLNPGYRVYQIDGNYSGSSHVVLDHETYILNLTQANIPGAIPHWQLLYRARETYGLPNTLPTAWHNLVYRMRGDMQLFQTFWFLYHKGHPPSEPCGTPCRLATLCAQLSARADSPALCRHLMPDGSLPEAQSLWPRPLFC
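Fluorogenic HMU-PC substrate (9 uM final) is turned over by placental ASM in 60 min at 37 C after a 10 min compound preincubation. Reaction ended by alkaline stop (pH 10), with fluorescence read at 386/447 nm.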
TGFb inhibitor: qHTS for Inhibitors of TGF-b; HepG2 CAGA-GFP TGF-b/SMAD3 reporter, GFP fluorescence, 18 h; TGF-beta stimulated, 500 pg/mL final; Potency, µM (highest dose often 46.1 µM), inactives show at the top dose activity, negative = inhibition, most hits filed as inhibitors; hit rate 1.2% among 410,000; AID 588855, 2011; also: potency is read from the fitted curve at half-maximal effect; % is scaled to controls: 0 for no effect and ±100 for the full control effect; nearly all actives have a fitted effect of over 65% in size
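Smad-responsive CAGA-GFP expression was quantified in HEPG2 cells exposed to compounds and 500 pg/mL final TGF-beta for 18 h at 37 degrees C; unstimulated wells defined full inhibition.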
* hit, by the source's call; i = inactive; ? = inconclusive; · = no result given; [ ] = another dose, or the depositor's remark. Rows were chosen to be rich in hits. Some 19% of all compounds tested hit in one or more screens of this group. Unless noted, calls follow the shape of the dose curve; as a rule, active = well fitted curve in the direction sought with a large enough effect; inconclusive = small, poorly fitted or top-dose-only effect, or another doubt; inactive = no such curve, though single readings can be large; an effect the other way counts as inactive or inconclusive.

SMILES | IL-1B inflam inh | TDP1 cell CPT | TDP1 cell noCPT | HepG2 viability | ASM inhibitor | TGFb inhibitor
CCCCc1c(C)nc2cc(-c3ccco3)[nH]n2c1=O | -96* | -1% | ? | -24% | -3% | -7%
CCc1nc2ccccc2n1CCCCOc1ccc(Cl)cc1 | · | 21µM* | ? | -53% | · | ?
O=C(CSc1nnc(CNc2ccc(Cl)cc2)o1)Nc1nc2c(s1)CCCC2 | -16 | 15µM* | ? | 10% | -16% | ?
CC1CCN(S(=O)(=O)c2ccc3c(c2)N(CC(=O)NC(C)c2ccccc2)C(=O)CS3)CC1 (stereo not given) | · | ? | ? | -27% | · | ?
COc1ccc(CCNC2=C(Cl)C(=O)N(CCc3ccc(OC)c(OC)c3)C2=O)cc1OC | 27 | 15µM* | 10µM* | -23% | 8% | -10%
COc1cccc2sc(NC(=O)CS(=O)(=O)c3ccc(C)cc3)nc12 | · | 1% | -18% | -9% | · | -12%
COc1ccccc1N1CCN(c2nc3ccc(C)cc3nc2-n2nc(C)cc2C)CC1 | · | 23µM* | 21µM* | -24% | · | ?
Cc1cc(OCc2cc(C(=O)N3CCC(Oc4cccnc4)CC3)no2)cc(C)c1Cl | -62* | 13µM* | 15µM* | -28% | -3% | ?
Cc1ccc(-c2[nH]c(-c3ccccc3)nc2SCC(=O)NCC2CCCO2)cc1 (stereo not given) | -17 | 15µM* | 23µM* | -10% | -2% | -22%
COc1cc(-c2nc3ccc(C)cn3c2Nc2ccc(Cl)cc2)ccc1O | · | 16µM* | 18µM* | 16µM* | · | ?
Cc1ccc(C(=O)Nc2nc3n(n2)C(c2ccccc2)C=C(c2ccccc2)N3)cc1 (stereo not given) | · | ? | ? | -6% | · | 0%
CC(C)N1C(=O)S/C(=C\c2ccc(-c3ccc(Cl)c(C(=O)O)c3)o2)C1=O | -3 | ? | ? | 13µM* | 48% | 2%
COc1ccc(C(NC(=O)C2CCN(CCCOc3ccccc3)CC2)c2ccccn2)cc1 (stereo not given) | -13 | -25% | -17% | -10% | · | 11%
COc1ccc(N2CCN(C(=O)c3nc(-c4ccc(Cl)cc4)n4c3CCCCC4)CC2)cc1 | · | ? | 21µM* | 3% | · | -10%
CSc1ccc(-c2ccc(C(=O)NCC3CCCO3)c(N3CCC(O)CC3)n2)cc1 (stereo not given) | · | -4%[9.04 µM] | -13% | · | · | ·
CCCCN(CC)CCNC(=O)CCn1cnc2onc(-c3ccc(F)cc3)c2c1=O | · | 26µM* | 23µM* | -29% | · | -10%
CC(C)/C=C/C(=O)N1CCC(N2CCC(C(=O)N3CCOCC3)CC2)CC1 | -12 | -3% | -2% | -5% | 1% | -6%
COC(=O)C1=C(O)/C(=C\c2ccc(OCC(=O)Nc3ccc(OC)cc3)cc2)N=C1C | -12 | 5% | 3% | 6% | 54% | -7%
Cc1[nH]c(=O)[nH]c(=O)c1S(=O)(=O)N1CCN(c2ccccc2Cl)CC1 | · | -9% | -1% | 8% | · | -1%
Cc1ccc(Cl)cc1NC(=O)CON=C(N)c1ccccc1 | 7 | -19% | -15% | -43% | 5% | 11%
CCOc1ccccc1NC(=O)c1cnccn1 | -59* | 4% | -12% | -72% | -2% | 2%
CCc1ccc2nc(NC(=O)C3CSC4(C)CCC(=O)N34)sc2c1 (stereo not given) | -55* | -28% | ? | 4% | 2% | -10%
Cc1c(C(=O)NCc2ccc(Cl)c(Cl)c2)sc(=O)n1Cc1ccc(S(C)(=O)=O)cc1 | ? | ? | 18µM* | -10% | · | -26%
CC1(C(=O)NS(=O)(=O)c2ccc(Br)cc2)CCN1C(=O)CCc1ccccc1 (stereo not given) | 10 | -3% | -2% | -6% | · | 8%
COc1ccc(NC(=S)N2CCC(c3ccc(C)cc3)C2)cc1 (stereo not given) | -17 | ? | ? | -16% | 0% | -3%
SMILES | IL-1B inflam inh | TDP1 cell CPT | TDP1 cell noCPT | HepG2 viability | ASM inhibitor | TGFb inhibitor
Cc1ccccc1OCc1ccc(-c2nc(C#N)c(NCCCN(C)C)o2)o1 | · | ? | ? | -60% | · | ?
COc1ccc(CCn2c(N)c(C(=O)NCc3ccco3)c3nc4ccccc4nc32)cc1OC | -20 | 23µM* | 16µM* | -48% | i | ?
COc1ccc(C(=O)N2CCC3(CCCN(c4cccc(-c5ccccc5)c4)C3)CC2)cc1 | · | ? | 21µM* | · | · | ·
Cc1ccc(-c2nc(CN(Cc3c(C)nn(C)c3C)C(C)C)c(C)o2)o1 | 6 | -7% | -23% | -19% | 3% | 6%
NC(=S)NNc1cc(Cl)cc(Cl)c1 | -3 | 13µM* | ? | 1% | 0% | -5%
O=C(Nc1ccc(N2CCCC2)cc1)c1cccc(-c2cc3ccccc3oc2=O)c1 | -23 | 16µM* | 23µM* | 4% | -5% | ?
COC(=O)CNC(c1ccccc1)c1cc(Br)ccc1NC(C)=O (stereo not given) | -6 | -17% | -20% | 3% | 1% | 5%
COc1ccc(S(=O)(=O)N2CCN(C(=O)NCc3ccc(C)cc3)CC2)cc1 | -14 | -15% | -25% | -1% | 0% | ?
Cc1ccc(S(=O)(=O)N2CCN(C(=O)CCC(=O)Nc3ccc(F)cc3F)CC2)cc1 | ? | -26% | -12% | 2% | 0% | 2%
O=C(CCOc1ccccc1)NO | · | 10µM* | 11µM* | · | · | ·
COc1ccc(C(=O)NC(=S)NNC(=O)c2c(-c3ccccc3)noc2C)cc1OC | 47 | -3% | ? | -21% | -2% | -22%
CC(C)Nc1nc(NCc2ccccc2)c2sccc2n1 | -101* | 9.2µM* | 18µM* | -21% | · | ?

Screening results: PubChem BioAssay, National Center for Advancing Translational Sciences (NCATS)
